# DT40 TDP1 CPT – DT40-hTDP1 cell growth loss with CPT | chicken DT40 Tdp1-/-;hTDP1 cells + 20 nM CPT, ATP luminescence, 48 h | Potency, µM (highest dose often 46.2 µM), without a hit: at the highest dose activity change, negative = growth inhibition, hits mostly inhibitors | actives 12% (n = 420,000) | AID 686979; further: nearly all actives have a fitted effect of over 55% in size
#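 Chicken DT40 Tdp1-/- cells complemented with human TDP1, 400 cells/well, exposed to compounds plus 20 nM camptothecin for at least 48 h at 37 C; viability read as ATP content by CellTiter-Glo luminescence.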
# KB-3-1 tox – kills parental KB-3-1 adenocarcinoma cells; KB-3-1 viability, CellTiter-Glo ATP luminescence, 72 h; Potency, µM (top dose mostly 46.1 µM), actives largely listed as cytotoxic; actives 1.4% (n = 400,000); AID 1347075; further: nearly all actives have a fitted effect of over 60% in size
#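 KB-3-1 parental drug-naive adenocarcinoma cells in DMEM/10% FBS, incubated 72 h at 37 C with pin-transferred compounds across a concentration series. Viability by CellTiter-Glo luminescence; concentration-response curves fitted after normalization.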
# DT40 TDP1 no CPT – qHTS for Inhibitors of human tyrosyl-DNA phosphodiesterase 1 (TDP1): qHTS in cells in absence of CPT; DT40 Tdp1-/- hTDP1 cells, no CPT, ATP luminescence, 48 h; Potency, µM (highest dose often 46.2 µM), without a hit: at the top dose activity change, negative = growth inhibition, actives largely listed as inhibitors; actives 15% (n = 420,000); further: nearly all actives have a fitted effect of over 55% in size
#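 Stably hTDP1-transfected Tdp1-null chicken DT40 cells were treated with library compounds minus camptothecin and grown for at least 48 hr at 37 °C, after which cellular ATP was quantified by luminescence.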
# HT1080NT lethal – kills 2HG-producing HT-1080-NT fibrosarcoma cells. actives 1.6% (n = 360,000). Potency, µM (titrated, usually from 46.1 µM), inactives show top-dose activity, negative = less viability, usual class: cytotoxic. HT-1080-NT fibrosarcoma viability, CellTiter-Glo ATP luminescence, 48 h;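 further: NT is the 2HG producing partner of a matched IDH1 knockdown line; 0% = DMSO-treated cells and -100% = media-only wells without cells; nearly all actives have a fitted effect of over 55% in size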
#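 Fibrosarcoma NT cells, 750 per well in 5% FBS RPMI, were exposed to compound for 48 hours. Viability: CellTiter-Glo luminescence.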
# HT1080 IDH1KD tx – HT-1080 IDH1 knockdown cell toxicity (counter line). HT-1080 IDH1 knockdown viability, ATP luminescence, 48 h. Potency, µM (top dose mostly 46.1 µM), for inactives: at the highest dose activity, negative = toxicity, actives largely listed as cytotoxic. actives 2% (n = 360,000);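 further: 0% = DMSO wells and -100% = cell-free medium wells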
#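 Cytotoxicity counter-line: IDH1KD HT-1080, 48 h, CellTiter-Glo. Curves classed by r2, magnitude and activity.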
# KB-V1 MDR tox – KB-V1 MDR subline cytotoxicity; actives 3.4% (n = 400,000); Potency, µM (doses to about 46.1 µM), hits mostly cytotoxic; KB-V1 MDR cells viability, CellTiter-Glo, 72 h; further: nearly all actives have a fitted effect of over 60% in size
#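 Following 72 h at 37 degrees C with compound, KB-V1 cell viability was read by CellTiter-Glo luminescence, medium being phenol-red-free DMEM plus 10% FBS; concentration-response parameters came from normalized, curve-fitted qHTS data.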
# Active calls of the source: *; i = inactive; u = inconclusive; x = no result shown; [ ] = dose if it differs, or a comment. An excerpt weighted towards active compounds, which were near 19% of everything screened. The call rests on the fitted dose curve; in most records, active means well fitted curve in the direction sought with a large enough effect; inconclusive means small, poorly fitted or top-dose-only effect, or another doubt; inactive means no such curve, though single readings can be large; an effect the other way counts as inactive or inconclusive. Unless noted, on the % scale 0 is the no-effect control and ±100 the full control effect; potency means the concentration at half of the fitted maximal effect.
SMILES,DT40 TDP1 CPT,KB-3-1 tox,DT40 TDP1 no CPT,HT1080NT lethal,HT1080 IDH1KD tx,KB-V1 MDR tox
COC(=O)c1cc(C)nc2c1C(=O)C(=O)C=C2N1CCOCC1,3.3µM*,u,1µM*,6.5µM*,5.2µM*,u
COc1ccc(-c2cn(-c3ccc(SC(F)F)cc3)c3[n+]2CCC3)cc1OC,u,i,18µM*,10%,4%,i
COC(=O)c1scc(-c2ccc(C)cc2)c1S(=O)(=O)N1CCN(c2ccc(F)cc2)CC1,8.2µM*,i,1.8µM*,x,x,i
Oc1ccc2ccccc2c1CNc1ccc2ccccc2c1,-9%,u,u,u,21µM*,u
O=S(=O)(NCCc1nnc2ccc(SCc3cccnc3)nn12)c1ccccc1,-12%,i,-10%,1%,1%,i
Cc1cnn(CCC(=O)NNC(=S)Nc2ccccc2)c1,11µM*,i,18µM*,7.1µM*,8.9µM*,u
Cc1cccc(Cc2cnc(NC(=O)C3=NCCN3)s2)c1,-86%,u,23µM*,u,-20%,u
CC(C)c1ccc(C2NC(=O)NC3=C2CCc2ccccc23)cc1 (stereo not drawn),13µM*,15µM*,15µM*,-2%,-12%,18µM*
COc1cc(C(=O)NCCC(=O)NCc2c(F)cc(F)cc2F)cc(OC)c1OC,6%,i,20%,5%,1%,i
CCCNC(=O)N1CCCN(S(=O)(=O)c2ccc3c(ccn3CC)c2)CC1,x,i,x,x,x,u
N#CCCn1c(=O)c(-c2cccs2)nc2cnc(N3CCNCC3)nc21,u,x,3.7µM*,x,x,x
COc1ccc(N2CCN(C(=O)C3CCN(S(=O)(=O)c4ccc5c(c4)oc(=O)n5C)CC3)CC2)cc1,u,i,9.2µM*,4%,3%,i
CCOC(=O)C1(C)CCCCN1C(=O)c1ccoc1 (stereo not drawn),-12%,i,-3%,13%,13%,i
COc1cc(OC)cc(C(=O)N/N=C/c2ccc(OC)c(COc3ccc4ccccc4c3)c2)c1,4.1µM*,u,6.5µM*,u,21µM*,u
COc1ccccc1OCC(=O)Nc1cc(-c2ccc(C)cc2)no1,1%,i,-22%,x,x,i
Cc1ccccc1NC1=C(Cl)C(=O)N(C2CCCCC2)C1=O,u,i,u,0%,-5%,u
CCCCNC(=O)c1ccc2c(c1)N(Cc1ccc(F)cc1)C(=O)c1ccccc1S2=O (stereo not drawn),23µM*,i,18µM*,x,x,u
Oc1ccccc1-c1nc(NCc2ccccc2)c2ccccc2n1,7%,i,u,u,-8%,i
O=C(/C=C/c1ccc(Cl)cc1Cl)NC(=S)Nc1ccc(CN2CCOCC2)cc1,16µM*,i,13µM*,-1%,-23%,u
CN(C)C(CNC(=O)c1cc(S(=O)(=O)N(C)c2ccc(F)cc2)ccc1Cl)c1ccco1 (stereo not drawn),9.2µM*,i,7.3µM*,2%,5%,u
COc1ccc(OC)c(-c2nnc(SCC(=O)N3CCCc4ccccc43)o2)c1,u,i,u,0%,-1%,i
Nc1nc2ccccc2cc1-c1cccs1,-5%,i,4%,5%,15%,i
CNC(=O)c1c[nH]c2ccc(S(=O)(=O)Nc3cccc(SC)c3)cc2c1=O,-14%,u,0%,u,u,u
O=C(Nc1cccc(C(F)(F)F)c1)c1cc(S(=O)(=O)N2CCCCC2)ccc1N1CCOCC1,23µM*,i,18µM*,-5%,-2%,i
CCOc1ccc(Oc2ccc(S(=O)(=O)N3CCOCC3)cc2NC(=O)C2=COCCO2)cc1,u,i,23µM*,-6%,3%,u
SMILES,DT40 TDP1 CPT,KB-3-1 tox,DT40 TDP1 no CPT,HT1080NT lethal,HT1080 IDH1KD tx,KB-V1 MDR tox
Cc1ccc(S(=O)(=O)N2CCCCC2)cc1NC(=O)COc1ccccc1F,-29%,i,-27%,0%,-17%,i
Cc1nn(C)c(C)c1CS(=O)(=O)c1ccccc1,-10%,i,-8%,25%,16%,i
CCCCNC(=O)CSc1nc2ccc(N3CCOCC3)cc2c(=O)n1CCc1ccccc1,u,i,u,1%,6%,0.58µM*
Cc1ccc(C(=O)/C=C/N(C)C)o1,22%,i,5%,7%,5%,i
O=c1cc(CN2CCCC2)c2c(ccc3ccccc32)o1,-3%,i,-4%,14%,11%,i
CC1(C)Cc2nc3sc4c(SCC(=O)O)ncnc4c3cc2CO1,-2%,i,u,4%,24%,u
CC(C)(C)C1=CC(=O)C(N2CCOCC2)=CC1=O,7.3µM*,i,21µM*,-2%,-7%,i
COC(=O)c1ccc(Cn2c(C)c(C(=O)NCc3ccco3)sc2=O)o1,-22%,i,-30%,-2%,0%,i
Cc1ccc(NS(=O)(=O)c2cccc(C(=O)Nc3cc(C)on3)c2)cc1,u,i,u,-2%,-4%,4.6µM*
Nc1cc([N+](=O)[O-])ccc1OCc1ccccc1,18µM*,i,u,-3%,-15%,u
COc1ccc(/C=N/NC(=O)c2c(C)nnn2-c2nonc2N)cc1OC,3%,i,-1%,8%,14%,i
Cn1c(=O)c2cc(NC(=O)Nc3cccnc3)ccc2n1-c1ccc(C(C)(C)C)cc1,u,u,u,21µM*,u,i
Cc1cc(C(=O)Nc2ccc(-n3c(C)nc4ccccc4c3=O)cc2)ccc1[N+](=O)[O-],u,i,u,x,x,i
CCN(CC)C(=O)CSc1nc2ccccc2c(=O)n1CC1CCCCC1,23µM*,u,16µM*,u,u,i
Cc1nc2ccn(Cc3cccnc3)c(=O)c2cc1C(=O)N1CCN(c2ccccc2)CC1,-1%,i,-1%,x,x,i
O=C(COc1ccc(Nc2ccccc2)cc1)Nc1ccncc1,u,i,16µM*,-14%,-4%,i
CC1CCCCC1NC(=S)Nc1cccc(S(=O)(=O)N(C)C)c1 (stereo not drawn),u,i,u,-15%,-11%,u
O=P(Cc1ccccc1)(c1ccccc1)c1ccccc1,u,i,u,10%,8%,u
COc1ccc(CC(N)c2csc(Nc3ccccn3)n2)cc1 (stereo not drawn),23µM*,i,26µM*,-9%,u,i
